According to PubChem BioAssay (Tox21):
Values joined by “and” are separate entries in the source; they are usually repeats but may differ in a detail not shown here. Identical values can stand only once. Inconclusive results are not listed. Entries that show only a call come without a potency. A structure can be active in one record and inactive in another. Active and inactive are the calls of the source. Unless noted, the call rests on the fitted dose curve.

Columns and labels:
[1] = Nuclear factor erythroid 2-related factor 2/antioxidant responsive element (Nrf2/ARE) small molecule agonists: qHTS cell viability counter screen in human keratinocytes (AID 1919968; active means well fitted curve in the direction sought with a large enough effect in the repeat runs; an effect the other way counts as inactive or inconclusive; further: nearly all actives have a fitted effect of over 55% in size)
How it was run: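 Viability counter-screen: KeratinoSens reporter cells, DMSO-delivered compounds, 23 h at 37 C, CellTiter-Fluor fluorescence.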

[2] = Nuclear factor erythroid 2-related factor 2/antioxidant responsive element (Nrf2/ARE) small molecule agonists: luciferase reporter gene qHTS assay in human keratinocytes (AID 1919969); further: nearly all actives have a fitted effect of over 35% in size; further: potency means the concentration at half of the fitted maximal effect
[3] = biological target: Gonadotropin-releasing hormone receptor (Homo sapiens) (UniProt P30968); experiment: Human gonadotropin-releasing hormone receptor (GnRHR) small molecule agonists, calcium flux assay in GnRHR-HEK293 cells (AID 1920063); further: nearly all actives have a fitted effect of over 35% in size
Gonadotropin-releasing hormone receptor (Homo sapiens), sequence (P30968 whole entry, looked up): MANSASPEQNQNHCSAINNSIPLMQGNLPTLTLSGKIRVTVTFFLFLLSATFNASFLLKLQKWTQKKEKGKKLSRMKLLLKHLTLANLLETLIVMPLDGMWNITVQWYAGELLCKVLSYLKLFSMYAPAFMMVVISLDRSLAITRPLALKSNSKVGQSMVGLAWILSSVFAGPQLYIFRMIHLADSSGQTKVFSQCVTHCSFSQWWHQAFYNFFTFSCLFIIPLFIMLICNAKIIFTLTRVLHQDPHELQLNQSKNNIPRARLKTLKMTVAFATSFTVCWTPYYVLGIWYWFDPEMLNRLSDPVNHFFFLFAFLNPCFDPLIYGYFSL
How it was run: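 Tox21-format agonist screen using human GnRHR-expressing HEK293 cells and a fluorescent calcium dye; kinetic 3-min fluorescence reading after compound addition, 15-point concentration series run in triplicate.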

[4] = biological target: KiSS-1 receptor (Homo sapiens) (UniProt Q969F8); experiment: Human kisspeptin (KISS1R) small molecule agonists, calcium flux assay in KISS1R-HEK293 cells (AID 1920064; active means well fitted curve in the direction sought with a large enough effect in the repeat runs; an effect the other way counts as inactive or inconclusive)
KiSS-1 receptor (Homo sapiens), sequence (Q969F8 whole entry, looked up): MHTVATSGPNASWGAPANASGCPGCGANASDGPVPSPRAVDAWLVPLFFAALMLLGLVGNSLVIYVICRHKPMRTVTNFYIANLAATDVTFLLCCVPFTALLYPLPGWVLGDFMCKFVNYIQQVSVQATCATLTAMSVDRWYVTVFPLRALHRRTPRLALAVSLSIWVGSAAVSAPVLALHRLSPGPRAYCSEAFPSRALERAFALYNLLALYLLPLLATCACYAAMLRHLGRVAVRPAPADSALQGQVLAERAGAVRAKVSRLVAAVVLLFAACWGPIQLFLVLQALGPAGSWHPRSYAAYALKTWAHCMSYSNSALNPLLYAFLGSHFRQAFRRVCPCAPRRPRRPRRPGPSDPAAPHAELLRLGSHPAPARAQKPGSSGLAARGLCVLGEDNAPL
How it was run: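 Intracellular calcium mobilization in KISS1R-HEK293 cells was recorded by fluorescence (Ex/Em 480/540) for 3 min following compound addition to cells pre-loaded 1 h with calcium dye.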

[5] = G protein-coupled receptor (GPCR) small molecule agonists, calcium flux assay: HEK293 wild type cell line counter screen (AID 1920065)
How it was run: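 In this agonist-mode screen, ATP is the positive control and DMSO the vehicle. Cells grow 18 h before a 1 h dye incubation at 37 C; signal is taken at Ex/Em 480/540 over 3 min.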

[6] = p53 small molecule agonists, cell-based qHTS assay with human liver microsomes (AID 1963577)
How it was run: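 p53RE-bla reporter cells were pre-incubated 5 h at 37 C, then treated with compounds plus human liver microsomes (0.5 mg/mL final) and NADPH (0.5 mg/mL final) for 16 h at 37 C. Beta-lactamase activity was read by LiveBLAzer fluorescence after 2 h at room temperature.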

[7] = p53 small molecule agonists, cell-based qHTS assay with rat liver microsomes (AID 1963578)
How it was run: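 p53RE-bla cells were exposed to compounds together with rat liver microsomes (0.5 mg/mL final) and NADPH (0.5 mg/mL final) for 16 h at 37 C, then read by LiveBLAzer beta-lactamase fluorescence after 2 h at room temperature.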

[8] = p53 small molecule agonists, cell-based qHTS assay with human liver microsomes: qHTS cell viability counter screen (AID 1963579); further: nearly all actives have a fitted effect of over 45% in size
How it was run: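 p53RE-bla cells (4,000/well) were pre-incubated 5 h at 37 C, then given compounds in DMSO plus human liver microsomes (0.5 mg/mL final) and NADPH (0.5 mg/mL final) for 16 h at 37 C. Viability was read by CellTiter-Glo luminescence.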

[9] = p53 small molecule agonists, cell-based qHTS assay with rat liver microsomes: qHTS cell viability counter screen (AID 1963580); further: nearly all actives have a fitted effect of over 45% in size
How it was run: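 Intracellular ATP, by CellTiter-Glo luminescence, defines viability. HCT-116 p53RE-bla cells, 4,000 per well, were compound-treated in the presence of rat liver microsomes and NADPH for 16 h at 37 C.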

[10] = p53 small molecule agonists, cell-based qHTS assay: qHTS cell viability counter screen (AID 1963581); further: nearly all actives have a fitted effect of over 45% in size
How it was run: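 Compounds are pinned onto HCT-116 p53RE-bla cells and left 16 h at 37 C. Following the reporter FRET read, ATP is quantified by CellTiter-Glo luminescence after 30 min at room temperature.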

[11] = p53 small molecule agonists, cell-based qHTS assay (AID 1963582; active means well fitted activation curve with a large enough effect in the signal ratio in the repeat runs, not every such curve was filed as active; the % refers to the signal ratio)
How it was run: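 Agonist activity was scored from beta-lactamase FRET fluorescence in p53RE-bla cells treated 16 h at 37 C with compounds in DMSO, substrate incubation being 2 h at room temperature.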

[12] = biological target: 5-hydroxytryptamine receptor 2A (Homo sapiens) (UniProt P28223); experiment: 5-hydroxytryptamine receptor 2A (HTR2A) small molecule antagonists, cell-based qHTS assay (AID 1963586); further: nearly all actives have a fitted effect of over 45% in size
5-hydroxytryptamine receptor 2A (Homo sapiens), sequence (P28223 whole entry, looked up): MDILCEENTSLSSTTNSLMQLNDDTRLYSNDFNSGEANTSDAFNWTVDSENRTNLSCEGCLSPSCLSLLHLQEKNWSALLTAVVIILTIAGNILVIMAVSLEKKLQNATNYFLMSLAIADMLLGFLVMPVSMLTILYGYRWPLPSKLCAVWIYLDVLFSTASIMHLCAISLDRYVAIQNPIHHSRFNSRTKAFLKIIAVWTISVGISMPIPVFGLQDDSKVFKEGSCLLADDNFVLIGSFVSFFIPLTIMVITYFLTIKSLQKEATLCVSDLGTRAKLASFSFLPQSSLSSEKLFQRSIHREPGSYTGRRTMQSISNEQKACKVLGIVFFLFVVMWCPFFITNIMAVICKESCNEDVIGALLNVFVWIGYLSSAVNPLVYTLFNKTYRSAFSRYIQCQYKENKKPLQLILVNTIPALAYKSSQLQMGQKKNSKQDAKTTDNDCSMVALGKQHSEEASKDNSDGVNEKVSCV
How it was run: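 Antagonist-mode intracellular calcium assay: DOI (4 nM) added after 5 min compound pre-incubation at room temperature to dye-loaded HTR2A-CHO cells. Fluorescence followed for 3 min, sampled every second.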

[13] = biological target: 5-hydroxytryptamine receptor 2A (Homo sapiens) (UniProt P28223); experiment: 5-hydroxytryptamine receptor 2A (HTR2A) small molecule agonists, cell-based qHTS assay (AID 1963587); further: nearly all actives have a fitted effect of over 30% in size
How it was run: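 Kinetic calcium-flux fluorescence (2 min, 1 sec intervals) after compound addition in agonist mode. HTR2A-CHO cells were cultured 18 h, then dye-loaded 1 h at 37 C.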

[14] = biological target: Muscarinic acetylcholine receptor M1 (Homo sapiens) (UniProt P11229); experiment: Cholinergic receptor muscarinic 1 (CHRM1) small molecule antagonists, cell-based qHTS assay (AID 1963588); further: nearly all actives have a fitted effect of over 40% in size
Muscarinic acetylcholine receptor M1 (Homo sapiens), sequence (P11229 whole entry, looked up): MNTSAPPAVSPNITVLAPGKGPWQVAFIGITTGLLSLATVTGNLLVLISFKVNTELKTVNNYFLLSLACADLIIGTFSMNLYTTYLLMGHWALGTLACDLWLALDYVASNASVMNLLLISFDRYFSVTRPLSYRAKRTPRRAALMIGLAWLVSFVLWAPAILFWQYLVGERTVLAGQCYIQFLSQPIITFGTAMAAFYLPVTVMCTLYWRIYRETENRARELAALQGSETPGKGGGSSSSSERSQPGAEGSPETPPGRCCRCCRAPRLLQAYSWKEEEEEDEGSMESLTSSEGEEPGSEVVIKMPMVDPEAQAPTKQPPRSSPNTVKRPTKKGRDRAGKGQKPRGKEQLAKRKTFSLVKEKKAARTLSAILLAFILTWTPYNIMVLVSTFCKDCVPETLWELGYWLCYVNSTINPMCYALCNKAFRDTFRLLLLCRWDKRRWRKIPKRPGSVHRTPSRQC
How it was run: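 CHRM1-CHO calcium-flux assay, antagonist mode. Cells were seeded 18 h, dye-loaded 1 h at 37 C and given compound for 5 min at RT, then acetylcholine was added at 50nM. FDSS fluorescence was read 3 min; 15 concentrations, three runs.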

[15] = biological target: Muscarinic acetylcholine receptor M1 (Homo sapiens) (UniProt P11229); experiment: Cholinergic receptor muscarinic 1 (CHRM1) small molecule agonists, cell-based qHTS assay (AID 1963589); further: nearly all actives have a fitted effect of over 35% in size
How it was run: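 Stable CHRM1-CHO cells (human receptor) were incubated 18 h, dye-loaded for 1 h at 37 C and exposed to test compounds for agonist activity, with calcium-dependent fluorescence followed kinetically.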

[16] = cAMP Responsive Elements (CRE) small molecule agonists, cell-based qHTS assay (AID 1963590)
How it was run: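 FRET-based beta-lactamase readout (LiveBLAzer B/G, 2 h RT) quantified CRE activation in HEK 293T CRE-bla cells after 3 h treatment with DMSO-dissolved compounds.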

[17] = cAMP Responsive Elements (CRE) small molecule antagonists, cell-based qHTS assay (AID 1963591; active means well fitted inhibition curve with a large enough effect in the signal ratio in the repeat runs, not every such curve was filed as active; the % refers to the signal ratio)
How it was run: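 qHTS in CRE-bla HEK 293T cells: compound in DMSO, then 0.25 uM NKH477 (final), 3 h at 37 °C/5% CO2; beta-lactamase FRET read-out after 2 h substrate incubation.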

[18] = biological target: D(2) dopamine receptor (Homo sapiens) (UniProt P14416); experiment: Dopamine D2 receptor (DRD2) small molecule agonists, cell-based qHTS assay (AID 1963594); further: nearly all actives have a fitted effect of over 35% in size
D(2) dopamine receptor (Homo sapiens), sequence (P14416 whole entry, looked up): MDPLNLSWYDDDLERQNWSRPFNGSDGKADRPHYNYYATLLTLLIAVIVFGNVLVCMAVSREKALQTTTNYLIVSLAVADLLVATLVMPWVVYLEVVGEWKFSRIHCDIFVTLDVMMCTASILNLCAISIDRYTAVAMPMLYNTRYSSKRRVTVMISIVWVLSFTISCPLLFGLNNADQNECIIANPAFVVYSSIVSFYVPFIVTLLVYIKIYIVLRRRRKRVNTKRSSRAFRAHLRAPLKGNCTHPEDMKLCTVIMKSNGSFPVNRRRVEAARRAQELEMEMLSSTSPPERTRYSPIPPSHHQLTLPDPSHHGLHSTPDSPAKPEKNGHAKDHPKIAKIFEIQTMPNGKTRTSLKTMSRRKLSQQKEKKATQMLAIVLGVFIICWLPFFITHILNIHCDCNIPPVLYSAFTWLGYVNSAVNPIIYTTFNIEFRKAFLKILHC
How it was run: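 cAMP accumulation in DRD2-HEK293 cells measured by HTRF after 1 h detection; compounds added 10 min before NKH477 (200nM […]) forskolin-analogue stimulation, 30 min at room temperature, with Ro20-1724 present at 0.1 mM final.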

[19] = biological target: D(2) dopamine receptor (Homo sapiens) (UniProt P14416); experiment: Dopamine D2 receptor (DRD2) small molecule antagonists, cell-based qHTS assay (AID 1963595; active means well fitted inhibition curve with a large enough effect in the signal ratio in the repeat runs, with a control signal flat; the % refers to the signal ratio)
How it was run: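 Antagonist mode in DRD2-HEK293 cells: after compound addition with 0.1 mM Ro20-1724, cells received quinpirole (12 nM) and NKH477 (200 nM) for 30 min at room temperature; HTRF cAMP read after 1 h detection.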

[20] = biological target: Beta-2 adrenergic receptor (Homo sapiens) (UniProt P07550); experiment: Adrenergic beta2 receptor (ADRB2) small molecule antagonists, cell-based qHTS assay (AID 1963592); further: series mostly up to about 92 µM; nearly all actives have a fitted effect of over 50% in size
Beta-2 adrenergic receptor (Homo sapiens), sequence (P07550 whole entry, looked up): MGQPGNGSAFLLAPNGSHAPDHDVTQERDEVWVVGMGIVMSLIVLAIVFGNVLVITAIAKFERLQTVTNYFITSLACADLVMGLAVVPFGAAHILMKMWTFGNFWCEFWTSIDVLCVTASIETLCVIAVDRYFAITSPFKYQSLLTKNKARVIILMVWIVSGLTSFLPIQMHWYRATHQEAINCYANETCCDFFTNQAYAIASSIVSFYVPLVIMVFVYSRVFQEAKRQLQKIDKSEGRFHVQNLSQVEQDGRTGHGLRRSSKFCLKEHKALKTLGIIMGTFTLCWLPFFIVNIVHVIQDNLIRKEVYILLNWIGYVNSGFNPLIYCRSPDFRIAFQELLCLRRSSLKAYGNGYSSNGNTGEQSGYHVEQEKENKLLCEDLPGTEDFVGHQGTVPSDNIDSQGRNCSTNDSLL
How it was run: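 Cells (CHO, stable ADRB2 overexpression) incubated 18-20hr at 37C; compounds added from DMSO; agonist mix (1nM isoproterenol, 100uM IBMX, 25uM Ro-20-1724) added; 0.5hr RT; d2-cAMP and anti-cAMP-cryptate added; 1hr RT; 665/615 nm read.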

Row | SMILES | Potency [1] | Potency [2] | Potency [3] | Potency [4] | Potency [5] | Potency [6] | Potency [7] | Potency [8] | Potency [9] | Potency [10] | Potency [11] | Potency [12] | Potency [13] | Potency [14] | Potency [15] | Potency [16] | Potency [17] | Potency [18] | Potency [19] | Potency [20]
1 | Nc1cccc(N)c1 | inactive | inactive and 21.4 µM (active) | inactive | inactive | inactive | inactive | inactive | inactive | inactive | inactive | inactive | inactive | inactive | inactive | inactive | inactive | inactive | inactive | inactive | 
2 | C[Si](C)(C)O[Si](C)(C)C | inactive | inactive | inactive | inactive | inactive | inactive | inactive | inactive | inactive | inactive | inactive | inactive | inactive | inactive | inactive | inactive |  | inactive | inactive | inactive
3 | CC(=O)NS(=O)(=O)c1ccc(N)cc1 | inactive | inactive | inactive | inactive | inactive | inactive | inactive | inactive | inactive | inactive | inactive | inactive | inactive | inactive | inactive | inactive | inactive | inactive | inactive | 
4 | O=C(O)CC(C(=O)O)C(CC(=O)O)C(=O)O (stereo not given) | inactive | inactive | inactive | inactive | inactive | inactive | inactive | inactive | inactive | inactive | inactive | inactive | inactive | inactive | inactive | inactive | inactive | inactive | inactive | inactive
5 | CC(=O)C1=C(C)[C@@H]2C[C@@]3(C1)[C@H](C)CC[C@H]3C2(C)C | inactive | inactive | inactive | inactive | inactive | inactive | inactive | inactive | inactive | inactive | inactive | inactive | inactive | inactive | inactive | inactive |  | inactive | inactive | inactive
6 | Cc1cc(=O)[nH]c(=S)[nH]1 | inactive | inactive | inactive | inactive | inactive | inactive | inactive | inactive | inactive | inactive | inactive | inactive | inactive | inactive | inactive | inactive | inactive | inactive | inactive | 
7 | CC(=O)OC[C@H]1O[C@@](COC(C)=O)(O[C@H]2O[C@H](COC(C)=O)[C@@H](OC(C)=O)[C@H](OC(C)=O)[C@H]2OC(C)=O)[C@@H](OC(C)=O)[C@@H]1OC(C)=O | inactive | inactive | inactive | inactive | inactive | inactive | inactive | inactive | inactive | inactive | inactive | inactive | inactive | inactive | inactive | inactive | inactive | inactive | inactive | inactive
